Among the data in PubChem BioAssay (EPA / NIEHS) are outcome and AC50 values, retold here.

Records with an inconclusive call do not appear. Active and inactive are the calls of the source. Rule for the calls, unless noted: active = hit-call score of the fitted dose curve at least 0.9, where 1 is the maximum; inactive = score below 0.9.

The target of test [1] is Paired box protein Pax-6 (Homo sapiens) (UniProt P26367). In words: ATG_Pax6_CIS: Attagene CIS-FACTORIAL HepG2 Assay for human Paired Box 6 (PAX6) (AID 2282956). The following applies: HepG2 CIS-FACTORIAL PAX6 reporter transcription, RNA readout; actives raise or lower the signal. The method, boiled down: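 Fluorescent RT-PCR products separated by capillary electrophoresis report PAX6-linked promoter mRNA in HepG2 cells 24 h post-dose. Curves fitted bidirectionally, DMSO as negative control.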

Test [2] in a line: ATG_PXRE_CIS: Attagene CIS-FACTORIAL HepG2 Assay for human Pregnane X Receptor Element (PXRE) (AID 2282957). The following applies: HepG2 Attagene CIS-FACTORIAL PXRE reporter, mRNA; actives raise or lower the signal. The method, boiled down:
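Reporter transcripts under endogenous PXR-responsive cis-regulation quantified from total RNA of transfected HepG2 cells 24 h post-dosing, via RT-PCR with fluorescent primer extension and capillary electrophoresis. Gain or loss of signal fitted against DMSO baseline.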

Test [3] can be described thus: ATG_PPRE_CIS: Attagene CIS-FACTORIAL HepG2 Assay for human Peroxisome Proliferator-activated Response Element (PPRE) (AID 2282958). To be noted: HepG2 PPRE cis-element reporter, Attagene transcription factor profiling; actives raise or lower the signal. The method, boiled down:
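HepG2 cells transiently transfected with multiplexed cis-element reporter units measure endogenous transcription factor activity. After 24 h compound exposure, reporter mRNA is quantified by RT-PCR, 6-FAM labeling, HpaI digestion and capillary electrophoresis; bidirectional fits are made against DMSO baseline.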

Test [4] is described as follows: ATG_RORE_CIS: Attagene CIS-FACTORIAL HepG2 Assay for human RAR-related Orphan Receptor Element (RORE) (AID 2282959). The following applies: HepG2 Attagene cis-factorial RORE reporter, mRNA; actives raise or lower the signal. The method, boiled down:
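HepG2 cells transiently transfected with multiple cis-element reporter transcription units, exposed to chemical for 24 h. Reporter mRNA quantified by RT-PCR, 6-FAM primer-extension labeling, HpaI digestion and capillary electrophoresis; bidirectional fit versus DMSO baseline.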

A short description of test [5]: ATG_Sox_CIS: Attagene CIS-FACTORIAL HepG2 Assay for human SRY-box transcription factor (SOX) (AID 2282960). The following applies: HepG2 Attagene cis-factorial SOX reporter, mRNA; actives raise or lower the signal. The method, boiled down: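 HepG2 cells transiently transfected with cis-element-driven multiple reporter transcription units, dosed 24 h; reporter mRNA measured by RT-PCR, FAM labelling, HpaI digestion and capillary electrophoresis. Bidirectional fit versus DMSO baseline.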

The nature of test [6]: ATG_SREBP_CIS: Attagene CIS-FACTORIAL HepG2 Assay for human Sterol Regulatory Element Binding (SREBP) (AID 2282962). To be noted: HepG2 Attagene cis-factorial SREBP reporter, mRNA; actives raise or lower the signal. Summed up: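 Endogenous factor activity is measured in HepG2 through multiplexed reporter units under cis-element control. Following a 24 h incubation, reporter transcripts are reverse-transcribed, PCR-amplified and sized by capillary electrophoresis; activity is fitted in both directions relative to DMSO.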

Test [7] addresses Signal transducer and activator of transcription 3 (Homo sapiens) (UniProt P40763). In words: ATG_STAT3_CIS: Attagene CIS-FACTORIAL HepG2 Assay for human Signal Transducer and Activator of Transcription 3 (STAT3) (AID 2282963). The following applies: HepG2, Attagene cis-factorial STAT3 reporter transcription; actives raise or lower the signal. Summed up:
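Uses human liver HepG2 transiently carrying cis-regulated reporter transcription units. Following 24 h dosing, reporter mRNA induction was detected by RT-PCR and capillary electrophoresis, analysed bidirectionally versus DMSO.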

A short description of test [8]: ATG_TA_CIS: Attagene CIS-FACTORIAL HepG2 Assay for human TA Basal Promoter (AID 2282964). The following applies: HepG2 Attagene CIS-factorial TA basal promoter reporter; actives raise or lower the signal. Summed up: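 Cis-factorial format in HepG2: reporters report endogenous factors, not chimeric Gal4 fusions. After 24 h treatment, reporter transcripts were measured by RT-PCR-capillary electrophoresis fluorescence, analysed bidirectionally versus DMSO.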

Test [9] can be described thus: ATG_TCF_b_cat_CIS: Attagene CIS-FACTORIAL HepG2 Assay for human T-Cell-Factor with beta-catenin (TCF/b-cat) (AID 2282965). To be noted: HepG2 TCF/beta-catenin cis-reporter transcription, actives raise or lower the signal. The method, boiled down:
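Using capillary electrophoresis as the read-out, labelled reporter cDNA fragments from transiently transfected HepG2 were sized and quantified. Exposure lasted 24 hours; activity in either direction was referenced to DMSO.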

The nature of test [10]: ATG_TAL_CIS: Attagene CIS-FACTORIAL HepG2 Assay for human TAL Basal Promoter (AID 2282966).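 Note: background control endpoint measuring basal TAL promoter reporter mRNA not a specific factor.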 The following applies: HepG2 Attagene cis-factorial TAL promoter reporter; actives raise or lower the signal. Summed up: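 Background-control endpoint: basal TAL promoter reporter transcripts in transiently transfected HepG2, measured 24 h after dosing. Read-out by RT-PCR with fluorescent primer extension and capillary electrophoresis; gain or loss of signal fitted relative to DMSO.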

The nature of test [11]: ATG_TGFb_CIS: Attagene CIS-FACTORIAL HepG2 Assay for human Transforming Growth Factor (TGF) (AID 2282967). To be noted: HepG2 Attagene CIS TGFb reporter, mRNA transcription; actives raise or lower the signal. The method, boiled down: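 Multiplexed cis-reporter HepG2 system, 24 h treatment; mRNA induction read by fluorescence after RT-PCR and CE; DMSO negative control, bidirectional curve fitting.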

Test [12] in a line: ATG_VDRE_CIS: Attagene CIS-FACTORIAL HepG2 Assay for human Vitamin D Receptor Element (VDRE) (AID 2282968). To be noted: HepG2 VDRE cis-reporter transcription, actives raise or lower the signal. Summed up: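 Transfected HepG2 reporter cells, chemical treatment 24 h. RNA isolated, cDNA amplified with reporter-specific primers, products analysed by capillary electrophoresis. Endpoint fitted in both directions versus DMSO.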

Test [13] addresses Nuclear receptor subfamily 1 group I member 3 (Homo sapiens) (UniProt Q14994). Kind of test: ATG_CAR_TRANS: Attagene TRANS-FACTORIAL HepG2 Assay for human Constitutive Androstane Receptor (CAR) (AID 2282969; active = hit-call score of the fitted dose curve at least 0.9, where 1 is the maximum;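 note: activators raise reporter mRNA above DMSO so AC50 marks induction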). The following applies: HepG2 Attagene TRANS-FACTORIAL CAR reporter. The method, boiled down: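 Steps: transient transfection of HepG2 with multiple GAL4-UAS reporter units; 24 h compound incubation; RNA isolation, RT-PCR, 6-FAM primer extension, HpaI digest; capillary electrophoresis. Gain-of-signal relative to DMSO negative control.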

Test [14] deals with Estrogen receptor (Homo sapiens) (UniProt P03372). In words: ATG_ERa_TRANS: Attagene TRANS-FACTORIAL HepG2 Assay for human Estrogen Receptor alpha (ERa) (AID 2282970; active = hit-call score of the fitted dose curve at least 0.9, where 1 is the maximum). The following applies: HepG2 Attagene TRANS ERa GAL4 reporter, mRNA. The method, boiled down:
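Reporter transcripts were measured 24 h after dosing by RT-PCR with fluorescent primer extension and capillary electrophoresis. The system is transiently transfected HepG2 expressing exogenous NR-Gal4 chimeras driving GAL4-UAS reporters; DMSO is the baseline.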

In test [15] the target is X-box-binding protein 1 (Homo sapiens) (UniProt P17861). In words: ATG_Xbp1_CIS: Attagene CIS-FACTORIAL HepG2 Assay for human X-box Binding Protein 1 (XBP1) (AID 2282972). To be noted: HepG2 XBP1 cis-element reporter, Attagene multiplex; actives raise or lower the signal. Summed up:
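Multiplexed cis-reporter readout in transfected HepG2 liver cells. Exposure lasted 24 hours. Activity in either direction was fitted against DMSO as negative control and baseline.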

Test [16] in a line: ATG_M_19_TRANS: Attagene TRANS-FACTORIAL HepG2 Assay for M19 Transcription Factor (Internal Marker) (AID 2282974; active = hit-call score of the fitted dose curve at least 0.9, where 1 is the maximum). To be noted: HepG2 Attagene TRANS-FACTORIAL M19 internal marker reporter. Summed up: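 HepG2 cells transiently transfected with multiple GAL4-UAS reporter transcription units were exposed to chemicals for 24 h. Reporter mRNA was read by RT-PCR, 6-FAM primer extension, HpaI digestion and capillary electrophoresis; gain of signal fitted relative to DMSO.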

For test [17], the target named is Estrogen-related receptor gamma (Homo sapiens) (UniProt P62508). In words: ATG_ERRg_TRANS: Attagene TRANS-FACTORIAL HepG2 Assay for human Estrogen-Related Receptor gamma (ERRg) (AID 2282977; active = hit-call score of the fitted dose curve at least 0.9, where 1 is the maximum;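 note: hits increase reporter signal over DMSO so potencies reflect activators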). To be noted: HepG2 Attagene TRANS reporter, ERRg transactivation. Summed up: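 Exogenous NR-Gal4 chimera activity was assessed in HepG2 cells bearing transfected GAL4-UAS reporters. After 24 h dosing, total RNA underwent RT-PCR, fluorescent primer extension and HpaI digestion before capillary electrophoresis, with gain of signal scored against DMSO.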

Test [18] deals with Transcription factor Sp1 (Homo sapiens) (UniProt P08047). In words: ATG_Sp1_CIS: Attagene CIS-FACTORIAL HepG2 Assay for human Specificity Protein 1 (Sp1) (AID 2282961). The following applies: HepG2 Sp1 cis-reporter transcription, actives raise or lower the signal. The method, boiled down:
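HepG2 cells transiently transfected with multiple reporter transcription units driven by cis-regulatory elements; Sp1-responsive reporter mRNA measured 24 h after dosing by RT-PCR and capillary electrophoresis fluorescence, fitted bidirectionally against DMSO baseline.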

Test [19] is described as follows: ATG_GAL4_TRANS: Attagene TRANS-FACTORIAL HepG2 Assay for GAL4 (Internal Marker) (AID 2282976; active = hit-call score of the fitted dose curve at least 0.9, where 1 is the maximum). The following applies: HepG2 Attagene TRANS GAL4 internal marker reporter. The method, boiled down: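 In transfected human HepG2 liver cells dosed 24 h, GAL4 reporter mRNA serves as a baseline marker. Detection by RT-PCR with fluorescent capillary electrophoresis, activity fitted upward relative to DMSO.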

Test [20] deals with Steroid hormone receptor ERR1 (Homo sapiens) (UniProt P11474). In words: ATG_ERRa_TRANS: Attagene TRANS-FACTORIAL HepG2 Assay for human Estrogen-Related Receptor alpha (ERRa) (AID 2282971; active = hit-call score of the fitted dose curve at least 0.9, where 1 is the maximum). To be noted: HepG2 Attagene TRANS reporter, ERRa transactivation. Summed up: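 Reporter transcripts from ERRa-Gal4 chimera activity measured in transiently transfected human HepG2 cells 24 hours after dosing, using RT-PCR with 6-FAM primer extension, HpaI digestion and capillary electrophoresis; DMSO is baseline.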
Steroid hormone receptor ERR1 (Homo sapiens), sequence (P11474 whole entry, looked up, the tested form may be a part): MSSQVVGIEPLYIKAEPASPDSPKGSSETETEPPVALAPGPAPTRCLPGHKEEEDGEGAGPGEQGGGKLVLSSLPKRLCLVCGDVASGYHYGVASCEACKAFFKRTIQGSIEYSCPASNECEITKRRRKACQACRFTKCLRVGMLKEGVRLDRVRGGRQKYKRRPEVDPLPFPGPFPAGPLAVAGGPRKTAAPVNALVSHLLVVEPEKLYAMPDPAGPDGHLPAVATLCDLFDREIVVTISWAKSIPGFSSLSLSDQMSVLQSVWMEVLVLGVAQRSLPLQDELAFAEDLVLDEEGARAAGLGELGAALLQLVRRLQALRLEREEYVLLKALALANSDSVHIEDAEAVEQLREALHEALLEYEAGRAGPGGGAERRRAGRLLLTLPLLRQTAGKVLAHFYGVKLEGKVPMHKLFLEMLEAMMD

Paired box protein Pax-6 (Homo sapiens), sequence (P26367 whole entry, looked up): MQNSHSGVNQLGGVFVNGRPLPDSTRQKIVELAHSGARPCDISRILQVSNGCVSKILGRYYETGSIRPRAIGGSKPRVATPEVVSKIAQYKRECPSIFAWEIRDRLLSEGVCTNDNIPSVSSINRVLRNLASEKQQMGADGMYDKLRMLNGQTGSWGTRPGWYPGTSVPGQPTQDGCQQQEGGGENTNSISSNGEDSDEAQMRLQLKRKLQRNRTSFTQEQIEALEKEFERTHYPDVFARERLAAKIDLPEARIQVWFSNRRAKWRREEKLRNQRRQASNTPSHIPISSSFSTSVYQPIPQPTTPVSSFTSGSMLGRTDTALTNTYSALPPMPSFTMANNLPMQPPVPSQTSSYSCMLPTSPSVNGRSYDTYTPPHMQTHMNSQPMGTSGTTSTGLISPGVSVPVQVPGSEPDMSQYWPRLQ
X-box-binding protein 1 (Homo sapiens), sequence (P17861 whole entry, looked up): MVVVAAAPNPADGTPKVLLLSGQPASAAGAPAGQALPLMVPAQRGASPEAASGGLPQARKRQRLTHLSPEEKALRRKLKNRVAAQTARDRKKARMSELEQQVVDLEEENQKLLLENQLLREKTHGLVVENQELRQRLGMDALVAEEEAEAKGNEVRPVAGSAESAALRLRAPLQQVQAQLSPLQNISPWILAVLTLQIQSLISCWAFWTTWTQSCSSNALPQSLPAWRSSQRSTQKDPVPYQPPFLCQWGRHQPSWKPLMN
Signal transducer and activator of transcription 3 (Homo sapiens), sequence (P40763 whole entry, looked up): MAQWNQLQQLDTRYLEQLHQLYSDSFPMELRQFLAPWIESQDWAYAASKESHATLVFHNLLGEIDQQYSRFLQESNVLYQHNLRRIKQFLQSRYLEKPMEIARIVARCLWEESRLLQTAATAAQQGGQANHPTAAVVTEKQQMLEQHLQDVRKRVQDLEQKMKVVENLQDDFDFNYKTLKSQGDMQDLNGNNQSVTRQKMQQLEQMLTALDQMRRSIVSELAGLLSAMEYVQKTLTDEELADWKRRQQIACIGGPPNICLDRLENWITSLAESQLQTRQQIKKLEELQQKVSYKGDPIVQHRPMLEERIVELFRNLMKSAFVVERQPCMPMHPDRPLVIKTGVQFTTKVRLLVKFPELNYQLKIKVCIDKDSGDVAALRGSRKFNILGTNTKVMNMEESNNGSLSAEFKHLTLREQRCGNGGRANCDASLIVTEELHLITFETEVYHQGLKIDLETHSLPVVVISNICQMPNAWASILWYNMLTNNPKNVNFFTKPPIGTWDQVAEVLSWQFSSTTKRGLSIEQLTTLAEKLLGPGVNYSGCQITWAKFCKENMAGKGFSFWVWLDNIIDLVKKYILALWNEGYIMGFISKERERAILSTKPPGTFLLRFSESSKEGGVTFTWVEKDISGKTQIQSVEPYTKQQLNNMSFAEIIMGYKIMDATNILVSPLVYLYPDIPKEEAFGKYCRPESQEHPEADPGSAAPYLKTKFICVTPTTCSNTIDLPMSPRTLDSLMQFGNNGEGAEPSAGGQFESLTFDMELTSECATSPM
Transcription factor Sp1 (Homo sapiens), sequence (P08047 whole entry, looked up): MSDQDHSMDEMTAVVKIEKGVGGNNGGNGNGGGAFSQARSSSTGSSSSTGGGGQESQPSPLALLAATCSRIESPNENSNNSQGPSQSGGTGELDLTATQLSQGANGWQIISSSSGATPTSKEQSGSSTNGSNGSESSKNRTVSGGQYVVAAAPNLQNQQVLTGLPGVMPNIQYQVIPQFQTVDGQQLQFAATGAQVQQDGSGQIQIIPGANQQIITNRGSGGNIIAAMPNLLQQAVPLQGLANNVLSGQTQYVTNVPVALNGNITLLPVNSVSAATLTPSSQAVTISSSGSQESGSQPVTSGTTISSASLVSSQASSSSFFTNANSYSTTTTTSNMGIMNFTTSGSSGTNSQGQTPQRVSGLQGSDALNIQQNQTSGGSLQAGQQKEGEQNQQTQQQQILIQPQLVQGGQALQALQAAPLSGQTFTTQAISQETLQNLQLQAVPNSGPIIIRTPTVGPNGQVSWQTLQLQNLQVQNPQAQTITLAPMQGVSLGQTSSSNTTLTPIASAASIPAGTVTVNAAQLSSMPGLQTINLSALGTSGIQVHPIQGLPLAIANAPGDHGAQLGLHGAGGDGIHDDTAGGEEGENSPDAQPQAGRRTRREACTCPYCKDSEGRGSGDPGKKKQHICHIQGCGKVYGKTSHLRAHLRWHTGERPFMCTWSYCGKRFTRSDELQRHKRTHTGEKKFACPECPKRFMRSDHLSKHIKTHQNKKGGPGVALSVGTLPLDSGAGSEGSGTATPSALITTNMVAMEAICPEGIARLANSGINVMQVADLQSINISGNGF
Estrogen-related receptor gamma (Homo sapiens), sequence (P62508 whole entry, looked up, the tested form may be a part): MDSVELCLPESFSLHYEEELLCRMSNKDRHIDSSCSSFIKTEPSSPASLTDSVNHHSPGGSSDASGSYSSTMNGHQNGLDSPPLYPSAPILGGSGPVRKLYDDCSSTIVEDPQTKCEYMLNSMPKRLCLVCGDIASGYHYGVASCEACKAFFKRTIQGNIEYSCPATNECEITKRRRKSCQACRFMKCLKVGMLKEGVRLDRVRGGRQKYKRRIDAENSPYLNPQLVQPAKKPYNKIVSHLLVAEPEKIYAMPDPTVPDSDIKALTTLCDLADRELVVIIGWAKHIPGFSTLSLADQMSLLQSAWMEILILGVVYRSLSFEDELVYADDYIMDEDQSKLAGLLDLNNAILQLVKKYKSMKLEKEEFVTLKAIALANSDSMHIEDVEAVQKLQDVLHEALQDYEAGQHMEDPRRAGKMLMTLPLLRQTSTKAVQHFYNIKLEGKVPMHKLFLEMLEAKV
Estrogen receptor (Homo sapiens), sequence (P03372 whole entry, looked up, the tested form may be a part): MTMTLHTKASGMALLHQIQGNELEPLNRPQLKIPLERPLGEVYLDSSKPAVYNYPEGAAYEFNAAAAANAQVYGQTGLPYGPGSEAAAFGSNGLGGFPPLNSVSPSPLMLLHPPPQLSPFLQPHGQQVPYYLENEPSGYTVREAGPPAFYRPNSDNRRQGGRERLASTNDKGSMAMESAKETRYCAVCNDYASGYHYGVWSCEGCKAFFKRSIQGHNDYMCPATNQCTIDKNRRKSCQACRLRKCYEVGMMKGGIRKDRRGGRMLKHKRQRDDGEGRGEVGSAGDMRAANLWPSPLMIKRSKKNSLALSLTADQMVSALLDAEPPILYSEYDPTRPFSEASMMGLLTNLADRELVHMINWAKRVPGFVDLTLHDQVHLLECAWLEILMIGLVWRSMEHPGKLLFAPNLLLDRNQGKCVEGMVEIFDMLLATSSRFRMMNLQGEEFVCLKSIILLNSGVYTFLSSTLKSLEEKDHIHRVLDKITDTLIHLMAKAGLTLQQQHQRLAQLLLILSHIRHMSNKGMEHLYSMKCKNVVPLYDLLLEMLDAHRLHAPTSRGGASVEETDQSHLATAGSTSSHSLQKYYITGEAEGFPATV
Nuclear receptor subfamily 1 group I member 3 (Homo sapiens), sequence (Q14994 whole entry, looked up, the tested form may be a part): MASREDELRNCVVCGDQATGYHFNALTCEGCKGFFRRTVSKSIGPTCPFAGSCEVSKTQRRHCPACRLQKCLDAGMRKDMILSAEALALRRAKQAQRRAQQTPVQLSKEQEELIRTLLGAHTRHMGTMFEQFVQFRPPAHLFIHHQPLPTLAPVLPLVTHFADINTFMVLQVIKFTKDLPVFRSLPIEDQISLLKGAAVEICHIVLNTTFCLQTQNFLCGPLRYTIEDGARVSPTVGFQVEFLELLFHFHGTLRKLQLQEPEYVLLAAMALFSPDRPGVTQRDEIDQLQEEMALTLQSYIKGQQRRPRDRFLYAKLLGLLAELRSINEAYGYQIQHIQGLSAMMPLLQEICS

In general, AC50 refers to the concentration giving half of the maximal activity seen. As for `COc1cccc(-c2ccc(/C=C\CN3CCCCCC3)cc2Cl)c1`, the call in [1], in test [3], in test [4], in [5], in test [7] and in [8] was inactive. The outcome in test [9], in [10], in test [11], in test [13], in test [14] and in test [15] was inactive. In addition, the compound was classed as inactive in [16] and in [17]. Besides, the concentration at half-maximal activity (AC50) was 3.67 µM (active) in test [2], 20.5 µM (active) in test [6] and 6.94 µM (active) in test [12].
With `CNS(=O)(=O)c1cc(C(=O)N2CCC(CCN3C4CCC3CC(n3c(C)nc5ccccc53)C4)(c3cccc(F)c3)CC2)c(Cl)cc1F` (stereo not given), the compound was classed as inactive in test [1], in [4], in test [5], in test [18], in test [7] and in test [8]. In addition, the compound was called inactive in test [10], in test [11], in test [15], in [16] and in test [19]. In addition, the half-maximal activity concentration (AC50) in [2] was 1.08 µM (active); in test [3], 3.63 µM (active); in test [6] it was 3.32 µM (active); in [9], 7.52 µM (active); in [12], 5.14 µM (active).
With `CCCN(C1CCN(C(=O)C2CCNCC2)CC1)[C@@H]1CCc2ccc(OC)cc2C1`, the compound was called inactive in test [1], in [3], in test [4], in test [5], in [6] and in [7]. Further, the call in test [8], in test [10], in [11], in [12], in [20] and in [16] was inactive. Further, the concentration at half-maximal activity (AC50) in [2] is 100 µM (active); in test [9], 113 µM (active); in test [15], 153 µM (active).
Regarding `O=c1[nH]c2ccc(S(=O)CCN3CCC(Cc4ccc(F)cc4)CC3)cc2o1` (stereo not given), the half-maximal activity concentration (AC50) in test [1] is 73 µM (active); in [2] it was 26.3 µM (active); in [5] it was 66.5 µM (active); in [6], 31.2 µM (active); in test [12] it was 55.1 µM (active); in test [15], 71.1 µM (active). Further, the outcome in test [3], in test [4], in test [18], in test [7], in test [8] and in test [9] was inactive. For the same compound, the outcome in test [10], in test [11], in [14], in [19] and in test [17] was inactive.
